# According to the supplement of paper PMC8728848:
# The full list was thinned out, with the strongest signals kept by preference.
# What was measured:
# Assay in all cases: glycan array binding signal (z-score within array); higher = stronger binding
# [1] = test system: Neu5Ac(a2-6)Gal(b1-4)GlcNAc(b1-2)Man(a1-3)[GlcNAc(b1-2)Man(a1-6)]Man(b1-4)GlcNAc(b1-4)GlcNAc; conditions: glycan notation: IUPAC condensed, linker removed
# Procedure, shortened: (§1)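 Glycan array data came from 3228 arrays in the Consortium for Functional Glycomics database, and only arrays with an available protein sequence were kept. Glycan names were put into IUPAC-condensed notation, and columns mapping to the same glycan were averaged. The binding signal is a within-array Z-score, averaged across arrays of one protein sequence run at different concentrations or buffers and across linkers. A negative Z-score can be read as non-binding.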
# [2] = test system: Neu5Ac(a2-6)Gal(b1-4)GlcNAc(b1-2)Man(a1-6)[Man(a1-3)]Man(b1-4)GlcNAc(b1-4)GlcNAc; conditions: glycan notation: IUPAC condensed, linker removed
# Procedure, shortened: as §1
# [3] = test system: Neu5Ac(a2-6)Gal(b1-4)GlcNAc(b1-2)Man(a1-3)[GlcNAc(b1-2)Man(b1-4)GlcNAc(b1-2)Man(a1-6)]Man(b1-4)GlcNAc(b1-4)GlcNAc; conditions: glycan notation: IUPAC condensed, linker removed
# Procedure, shortened: as §1
# [4] = test system: Neu5Ac(a2-6)Gal(b1-4)GlcNAc(b1-2)Man(a1-3)[Neu5Ac(a2-6)Gal(b1-4)GlcNAc(b1-2)Man(a1-6)]Man(b1-4)GlcNAc(b1-4)[Fuc(a1-6)]GlcNAc; conditions: glycan notation: IUPAC condensed, linker removed
# Procedure, shortened: as §1
# [5] = test system: Neu5Ac(a2-6)Gal(b1-4)GlcNAc(b1-2)Man(a1-3)[GlcNAc(b1-4)][Neu5Ac(a2-6)Gal(b1-4)GlcNAc(b1-2)Man(a1-6)]Man(b1-4)GlcNAc(b1-4)GlcNAc; conditions: glycan notation: IUPAC condensed, linker removed
# Procedure, shortened: as §1
# [6] = test system: Neu5Ac(a2-6)Gal(b1-4)GlcNAc(b1-2)Man(a1-3)[Man(a1-6)]Man(b1-4)GlcNAc(b1-4)GlcNAc; conditions: glycan notation: IUPAC condensed, linker removed
# Procedure, shortened: as §1
# [7] = test system: Neu5Ac(a2-6)Gal(b1-4)GlcNAc(b1-2)Man(a1-3)[Neu5Ac(a2-6)Gal(b1-4)GlcNAc(b1-2)Man(a1-6)]Man(b1-4)GlcNAc(b1-4)GlcNAc; conditions: glycan notation: IUPAC condensed, linker removed
# Procedure, shortened: as §1
# [8] = test system: Neu5Ac(a2-6)Gal(b1-4)GlcNAc(b1-2)Man(a1-6)Man(b1-4)GlcNAc(b1-4)GlcNAc; conditions: glycan notation: IUPAC condensed, linker removed
# Procedure, shortened: as §1
# [9] = test system: Neu5Ac(a2-6)Gal(b1-4)GlcNAc(b1-2)Man(a1-6)[Gal(b1-4)GlcNAc(b1-2)Man(a1-3)]Man(b1-4)GlcNAc(b1-4)GlcNAc; conditions: glycan notation: IUPAC condensed, linker removed
# Procedure, shortened: as §1
# [10] = test system: Neu5Ac(a2-6)Gal(b1-4)GlcNAc(b1-2)Man(a1-6)[GlcNAc(b1-2)Man(a1-3)]Man(b1-4)GlcNAc(b1-4)GlcNAc; conditions: glycan notation: IUPAC condensed, linker removed; mutation: R125K
# Procedure, shortened: as §1
# Sequence of CHI3L1 (Homo sapiens), P36222 (P36222 whole entry): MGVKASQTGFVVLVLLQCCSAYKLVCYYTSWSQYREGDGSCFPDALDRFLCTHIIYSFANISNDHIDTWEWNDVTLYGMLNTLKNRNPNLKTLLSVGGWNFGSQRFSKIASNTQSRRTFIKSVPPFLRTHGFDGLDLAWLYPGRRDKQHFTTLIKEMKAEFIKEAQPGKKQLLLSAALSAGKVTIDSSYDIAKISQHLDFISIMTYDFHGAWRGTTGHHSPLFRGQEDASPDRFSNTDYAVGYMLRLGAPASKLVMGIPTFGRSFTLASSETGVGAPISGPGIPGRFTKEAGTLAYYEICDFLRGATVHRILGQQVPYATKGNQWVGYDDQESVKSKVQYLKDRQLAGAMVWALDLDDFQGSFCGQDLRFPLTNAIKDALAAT
# Sequence of PILRa (Mus musculus), Q2YSF3 (Q2YSF3 entry or part of it): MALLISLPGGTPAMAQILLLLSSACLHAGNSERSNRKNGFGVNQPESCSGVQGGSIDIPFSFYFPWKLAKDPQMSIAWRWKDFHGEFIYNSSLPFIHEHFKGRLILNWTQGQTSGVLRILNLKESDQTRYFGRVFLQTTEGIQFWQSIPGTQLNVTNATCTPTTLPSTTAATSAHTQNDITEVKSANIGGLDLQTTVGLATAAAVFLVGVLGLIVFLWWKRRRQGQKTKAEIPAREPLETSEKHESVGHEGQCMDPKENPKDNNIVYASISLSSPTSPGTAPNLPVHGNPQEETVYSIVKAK
# Sequence of Aggrecan (Rattus norvegicus), NP_071526 (chain, as listed by the source): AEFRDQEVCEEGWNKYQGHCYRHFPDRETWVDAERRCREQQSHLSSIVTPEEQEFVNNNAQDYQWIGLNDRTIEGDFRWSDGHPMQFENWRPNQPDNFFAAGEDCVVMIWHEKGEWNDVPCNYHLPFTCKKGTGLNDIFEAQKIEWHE
# Sequence of SRLC (Mus musculus), Q8VIF6 (Q8VIF6 other isoform, or with tags, fused parts or gaps): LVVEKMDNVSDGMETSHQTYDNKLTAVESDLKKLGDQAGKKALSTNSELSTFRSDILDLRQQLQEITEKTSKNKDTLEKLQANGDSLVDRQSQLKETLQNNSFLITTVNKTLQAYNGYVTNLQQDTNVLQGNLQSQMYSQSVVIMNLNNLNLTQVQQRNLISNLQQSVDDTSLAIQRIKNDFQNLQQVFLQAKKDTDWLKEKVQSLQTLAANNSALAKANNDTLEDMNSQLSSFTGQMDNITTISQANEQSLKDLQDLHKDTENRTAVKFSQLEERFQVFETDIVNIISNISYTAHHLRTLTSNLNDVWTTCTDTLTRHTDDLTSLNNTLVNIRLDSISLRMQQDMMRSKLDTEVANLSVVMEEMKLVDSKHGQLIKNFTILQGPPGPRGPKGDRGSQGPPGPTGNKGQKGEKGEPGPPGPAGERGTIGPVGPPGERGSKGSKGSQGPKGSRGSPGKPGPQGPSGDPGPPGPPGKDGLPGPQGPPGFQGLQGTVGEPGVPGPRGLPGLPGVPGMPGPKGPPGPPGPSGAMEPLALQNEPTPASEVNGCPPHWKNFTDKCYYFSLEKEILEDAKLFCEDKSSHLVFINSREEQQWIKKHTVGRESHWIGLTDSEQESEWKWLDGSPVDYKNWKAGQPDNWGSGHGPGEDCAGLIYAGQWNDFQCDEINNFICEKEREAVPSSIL
# Sequence of CHT (Homo sapiens) (chain, as listed by the source): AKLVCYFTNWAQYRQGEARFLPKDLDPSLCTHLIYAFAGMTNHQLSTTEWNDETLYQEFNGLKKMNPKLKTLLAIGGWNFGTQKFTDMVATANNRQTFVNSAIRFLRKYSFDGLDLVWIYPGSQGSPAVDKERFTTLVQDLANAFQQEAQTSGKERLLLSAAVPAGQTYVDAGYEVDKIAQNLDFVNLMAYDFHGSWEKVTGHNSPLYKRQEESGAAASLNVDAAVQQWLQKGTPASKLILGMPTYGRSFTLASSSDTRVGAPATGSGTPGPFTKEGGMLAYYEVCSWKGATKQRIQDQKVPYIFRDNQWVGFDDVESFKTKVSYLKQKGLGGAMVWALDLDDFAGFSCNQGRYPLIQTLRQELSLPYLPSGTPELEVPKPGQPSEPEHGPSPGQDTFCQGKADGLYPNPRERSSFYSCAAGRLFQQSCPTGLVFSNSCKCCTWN
# Sequence of C3b (Homo sapiens), P01024 (P01024 23-667): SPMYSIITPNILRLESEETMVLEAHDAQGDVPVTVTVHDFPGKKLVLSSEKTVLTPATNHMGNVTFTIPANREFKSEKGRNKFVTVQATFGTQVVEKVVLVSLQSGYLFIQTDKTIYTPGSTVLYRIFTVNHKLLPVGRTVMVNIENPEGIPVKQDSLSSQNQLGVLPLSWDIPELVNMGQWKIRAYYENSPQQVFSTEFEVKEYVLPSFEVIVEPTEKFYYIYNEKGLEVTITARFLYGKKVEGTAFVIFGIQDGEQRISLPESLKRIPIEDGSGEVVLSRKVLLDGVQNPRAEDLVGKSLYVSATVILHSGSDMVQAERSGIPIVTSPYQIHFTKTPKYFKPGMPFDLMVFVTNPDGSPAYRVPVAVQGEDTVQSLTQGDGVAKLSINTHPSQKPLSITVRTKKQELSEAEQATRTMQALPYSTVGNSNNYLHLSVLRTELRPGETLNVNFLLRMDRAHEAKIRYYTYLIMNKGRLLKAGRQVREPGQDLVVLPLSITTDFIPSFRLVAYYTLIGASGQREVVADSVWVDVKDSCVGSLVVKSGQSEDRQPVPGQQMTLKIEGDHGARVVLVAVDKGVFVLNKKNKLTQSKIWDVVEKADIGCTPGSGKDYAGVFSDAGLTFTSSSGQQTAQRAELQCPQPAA
substance,measurement,setting,value
"Aggrecan (Rattus norvegicus), NP_071526",glycan array binding signal (z-score),[1],-0.152
same,glycan array binding signal (z-score),[2],-0.224
"CHI3L1 (Homo sapiens), P36222",glycan array binding signal (z-score),[3],-0.028
same,glycan array binding signal (z-score),[4],-0.039
MpAFP RI GFP (Marinomonas primoryensis),glycan array binding signal (z-score),[5],-0.435
same,glycan array binding signal (z-score),[6],0.118
same,glycan array binding signal (z-score),[4],2.72
"SRLC (Mus musculus), Q8VIF6",glycan array binding signal (z-score),[7],-0.158
"C3b (Homo sapiens), P01024",glycan array binding signal (z-score),[7],0.001
CHT (Homo sapiens),glycan array binding signal (z-score),"[7]; mutation: D138V, E140I",0.642
"PILRa (Mus musculus), Q2YSF3",glycan array binding signal (z-score),[8],-0.195
same,glycan array binding signal (z-score),[9],1.22
"Siglec-8 (Homo sapiens), Q9NYZ4",glycan array binding signal (z-score),[8],-0.178
same,glycan array binding signal (z-score),[8]; mutation: R125K,0.093
same,glycan array binding signal (z-score),[10],-0.193
